Gal4-VP16 FLuc – counter-screen for ROR gamma inhibitors: Gal4-VP16 reporter. 310,000 tested, 3.5% active. Drosophila S2 Gal4-VP16 UAS-luciferase, luminescence, 20 h. Potency, µM (titrated, usually from 53.6 µM), usual class: inhibitors;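 note: Gal4-VP16 expression switched on by copper sulfate through the metallothionein promoter; nearly all actives have a fitted effect of over 50% in size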
RORgamma inh – inhibitors of mouse ROR gamma transcriptional activity. P51450. Drosophila S2 Gal4-RORgamma UAS-luciferase reporter, 20 h. AID 2551. Potency, µM (highest dose often 53.6 µM), actives largely listed as inhibitors. 310,000 tested, 5.4% active; note: nearly all actives have a fitted effect of over 60% in size
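Drosophila Schneider cells stably carrying a metallothionein-driven Gal4 DBD–ROR gamma fusion and a UAS-Photinus luciferase reporter were exposed to compound for 1 hr, then induced with copper sulfate (700 uM final) for 20 hr at ambient temperature before luminescence reading.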
Giardia kill – Giardia lamblia killing | Giardia lamblia trophozoite viability | 340,000 tested, 0.15% active | activity change, % at 7.66 µM, hits read low; in the data active = activity change below about -80%; inconclusive = between about -30% and that limit;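 note: parasites exposed to compound for two days anaerobically before the ATP read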
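Anaerobic 48 hrs incubation at 37 deg C of 100 trophozoites/well with test compounds; ATPLite 1-Step luminescence, 15-30 min RT, reports cellular ATP as viability.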
a7 integrin act – activators of alpha7 integrin expression for muscular dystrophy. alpha7betagal myoblasts, beta-gal FDG fluorescence, 48 h. Potency, µM (highest dose often 38.3 µM), hits mostly activators. 350,000 tested, 0.064% active. AID 624291; note: nearly all actives have a fitted effect of over 60% in size
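Alpha7betagal+/- myoblasts (passage 13) were plated 16-24 hr, then exposed to compounds (1:260 dilution of DMSO stock) for 48 hours at 37C. After MPER lysis, β-galactosidase reporter activity was read as FDG fluorescence (ex 480/em 540) after 30 minutes.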
ERG Ets-DNA blk – ERG Ets/DNA interaction inhibition | P11308 | fluorescence polarization, His-ERG Ets domain / labelled DNA | Potency, µM (titrated, usually from 76.9 µM), most hits filed as inhibitors | 370,000 tested, 0.028% active | AID 624246; active = well fitted inhibition curve with a large enough effect in the polarisation, with a control signal flat; inconclusive = small, poorly fitted or top-dose-only effect, or effect the other way, or a change in a side signal; inactive = no such curve, though single readings can be large or run the other way; the % refers to the polarisation;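 note: polarization taken with two DNA probes labelled with fluorescein and Texas red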
Target sequence (P11308 whole entry, looked up, the tested form may be a part): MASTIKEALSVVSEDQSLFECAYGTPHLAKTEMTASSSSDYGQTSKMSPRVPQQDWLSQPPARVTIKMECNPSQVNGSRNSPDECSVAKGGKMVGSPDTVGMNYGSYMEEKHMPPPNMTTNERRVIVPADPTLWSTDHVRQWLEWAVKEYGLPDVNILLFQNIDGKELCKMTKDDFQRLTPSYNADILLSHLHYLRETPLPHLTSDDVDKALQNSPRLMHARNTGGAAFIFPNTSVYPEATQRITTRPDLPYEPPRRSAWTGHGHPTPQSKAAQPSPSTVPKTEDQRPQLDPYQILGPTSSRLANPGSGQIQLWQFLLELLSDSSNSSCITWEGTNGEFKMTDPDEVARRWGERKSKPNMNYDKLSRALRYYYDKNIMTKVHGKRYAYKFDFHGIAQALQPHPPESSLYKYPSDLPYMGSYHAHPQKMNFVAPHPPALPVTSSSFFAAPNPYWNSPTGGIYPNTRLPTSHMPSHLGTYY
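His-tagged ERG Ets domain (1 uM in the protein solution; 300mM KCl, 50mM Tris-HCl, 1mM EDTA, 1mM DTT, pH 7.5) received compound, then a probe mix of 5 nM fluorescein-DNA and 100nM Texas-615-DNA. Fluorescence polarization was read for both dyes.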
Numbers stand for hits; - = inactive; ? = inconclusive; . = no result given; [ ] = another dose, or the depositor's remark. Many of the other results were omitted from the sample, so hits are more common in it than they were. Unless noted, calls come from the whole dose curve; as a rule, active = well fitted curve in the direction sought with a large enough effect; inconclusive = small, poorly fitted or top-dose-only effect, or another doubt; inactive = no such curve, though single readings can be large; an effect the other way counts as inactive or inconclusive.

SMILES | Gal4-VP16 FLuc | RORgamma inh | Giardia kill | a7 integrin act | ERG Ets-DNA blk
COc1ccc(CCNC(=O)CN2c3cccc4cccc(c34)S2(=O)=O)cc1OC | - | ? | - | - | -
Cc1ccnc(Nc2nc(-c3ccc(O)cc3)cs2)c1 | 3.98µM | 3.16µM | - | - | -
O=C(CN(c1ccc(Cl)cc1)S(=O)(=O)c1ccc(Cl)c([N+](=O)[O-])c1)NCCc1ccc(F)cc1 | 7.1µM | 7.9µM | - | - | -
COc1ccc(NC(=O)c2oc3ccccc3c2NC(=O)Cc2coc3c(C)c(C)ccc23)cc1 | . | . | . | . | -
COCCCN=Cc1c(-c2ccccc2)[nH]n(-c2nc3ccccc3s2)c1=O | ? | 8.9µM | - | - | -
O=C(N/N=C/c1ccccc1Cl)C1CC1 | - | - | - | - | -
C/C(=N\NC(=O)c1cc(C2CC2)nc2ccccc12)c1ccc(O)cc1O | 18µM | 16µM | - | - | -
Cc1ccccc1C(=O)N(Cc1sccc1C)C1CCS(=O)(=O)C1 (centres undefined) | . | . | . | . | -
CCOC(=O)c1ccc(NC(=O)N2CCN(C(=O)c3ccco3)CC2)cc1 | - | - | - | - | 35µM
O=C(Oc1c(CN2CCOCC2)cc(Cl)c2cccnc12)c1ccccc1Br | 4µM | 6.3µM | - | - | -
O=c1c2c([N+](=O)[O-])cc([N+](=O)[O-])cc2sn1Cc1ccccc1 | 4.5µM | 7.1µM | - | - | -
COc1ccc(N=CC2=C(O)c3ccccc3C2=O)c(OC)c1 | 4µM | 4µM | ? | - | -
Cc1cc(C(=O)COC(=O)c2ccc(N)c([N+](=O)[O-])c2)c(C)n1-c1ccc2c(c1)OCO2 | ? | ? | - | - | -
CC(=O)N1CCN(C(=S)NC(=O)c2c(-c3ccccc3Cl)noc2C)CC1 | 5.01µM | 1.58µM | - | ? | -
Cc1ccccc1C(=O)Nc1ccccc1C(=O)N/N=C\c1ccco1 | ? | 10µM | - | - | -
CCCc1ccc(S(=O)(=O)N2CCC(c3nnc(-c4cccc(C)c4)o3)CC2)cc1 | . | . | . | . | -
CC(C)(C)c1ccc(Oc2nc3ccccn3c(=O)c2/C=C(\C#N)c2nc3ccccc3[nH]2)cc1 | . | . | . | . | -
C=CCOC(=O)C(C(=O)CC)C(NC(=O)OC)c1ccc(F)cc1 (centres undefined) | -[10 µM] | -[10 µM] | . | . | .
O=C1Oc2ccccc2C(=O)C1C(CC(O)c1ccc(-c2ccc(Br)cc2)cc1)c1ccccc1 (centres undefined) | - | ? | . | . | .
Cc1ccc(S(=O)(=O)N[C@@H](C)C(=O)N2CCC(C(=O)N[C@@H](Cc3ccccc3)C(=O)O)CC2)cc1 | - | - | - | - | -
COc1cc(/C=N/N=C(/N)c2nonc2N)cc(Br)c1OCc1ccccc1C | ? | ? | - | - | -
Cc1ccc(-c2csc(NC(=S)NC(=O)c3cccs3)n2)cc1 | - | 2µM | - | - | -
c1ccc(NCc2cccnc2)cc1 | - | - | - | - | -
Cc1nc([N+](=O)[O-])c(Br)n1Cc1ccccc1 | ? | ? | - | - | -
O=C(COC(=O)c1ccc(NS(=O)(=O)c2cccs2)cc1)NCc1ccco1 | - | 22µM | - | - | -
SMILES | Gal4-VP16 FLuc | RORgamma inh | Giardia kill | a7 integrin act | ERG Ets-DNA blk
COc1ccc(OC)c(S(=O)(=O)Nc2cccc3c(O)cccc23)c1 | . | . | - | - | -
COc1cc2nc(=S)n3[nH]c(CCn4c(C)nc5ccccc54)nc3c2cc1OC | - | ? | - | - | -
C=CCn1c(SCC(=O)c2[nH]c(C)c(C(=O)OCC)c2C)nc2scc(-c3ccc(OC)c(OC)c3)c2c1=O | 10µM | 10µM | - | - | -
COc1cccc2cc(-c3nnc(-c4ccccc4)o3)c(=O)oc12 | ? | 1.3µM | ? | - | -
O=S(=O)(NCC1CCCO1)c1ccc(-c2ccc(S(=O)(=O)NCC3CCCO3)cc2)cc1 (centres undefined) | 5.6µM | 4.5µM | - | - | -
CN(C)c1nc(C=C(C#N)C#N)c(Cl)n1-c1ccc(F)cc1 | - | 14µM | - | - | ?
Cc1ccccc1NS(=O)(=O)c1ccc2[nH]cc(C(=O)NCCc3ccccc3)c(=O)c2c1 | . | . | . | . | -
O=C(NC(NNc1ccc([N+](=O)[O-])cc1)(C(F)(F)F)C(F)(F)F)c1ccc(Cl)cc1 | ? | 15.8µM | - | - | -
COc1cccc(Nc2ncc3nc(CCc4ccccc4)c(=O)n(C)c3n2)c1 | - | - | . | . | .
Cc1cc(NCCN2CCOCC2)n2nc(C)c(-c3ccccc3)c2n1 | 10µM | 8.9µM | - | - | -
CCNC(=S)NNC(=O)c1ccoc1C | - | - | - | - | -
COc1ccc(Cl)cc1C(=O)Nc1nc2ccccc2[nH]1 | 6.3µM | 2.2µM | ? | - | -
C=CCNC(=O)CC(=O)N/N=C/c1ccc(F)cc1 | - | - | - | - | -
S=C(NCc1cccnc1)Nc1ccc(Oc2ccccc2)cc1 | ? | ? | - | - | -
O=C(NC(=S)Nc1ccc2c(c1)OCCO2)c1ccccc1 | ? | 3.98µM | - | - | -
O=C(N/N=C/c1ccco1)C1CC1(c1ccccc1)c1ccccc1 (centres undefined) | ? | 0.35µM | ? | - | -
CCCn1cc(S(=O)(=O)c2ccc(OC)cc2)c(=O)c2cc(F)c(N3CCCCCC3)cc21 | . | . | . | . | -
O=C(Nc1cccc2ncccc12)c1ccc([N+](=O)[O-])o1 | ? | ? | -80 | - | -
CCCCn1nc(NC(=O)c2cccc(Cl)c2)c2cc3cccc(C)c3nc21 | . | . | . | . | -
CC(=O)NCCNc1ncnc2ccc(-c3c(C)noc3C)cc12 | ? | 11µM | . | . | .
Cc1ccc(C2NC(c3ccc4c(c3)OCO4)=CC(c3cc(Br)ccc3O)N2)cc1 (centres undefined) | . | . | - | . | .
CC1(C)CC(=S)Nc2ccccc2S1 | 5µM | 2.8µM | - | - | -
COc1cccc(COCCN2CCN(S(=O)(=O)c3ccccc3)CCC2=O)c1 | - | - | - | . | .
C/C(=N\OCC(=O)N/N=C/c1ccc(C)cc1O)c1cccs1 | 2.82µM | 0.501µM | - | - | -
CCCCC(=O)Nc1ncc([N+](=O)[O-])s1 | ? | ? | -90.3 | - | -
SMILES | Gal4-VP16 FLuc | RORgamma inh | Giardia kill | a7 integrin act | ERG Ets-DNA blk
COc1cccc(/C=N/NC(=O)CNC(=O)c2cccs2)c1O | 11.2µM | 3.16µM | - | - | -
Cc1ccccc1OC(=O)CSc1nnc(-c2ccc(F)cc2)o1 | . | . | . | . | -
COc1ccccc1N1CCN(C(=O)c2cc3c(=O)n(Cc4cccnc4)ccc3nc2C)CC1 | . | . | . | . | -
Cc1[nH]c2ccccc2c1CN1CCc2ccccc2C1 | ? | 11µM | - | - | .
Cc1noc(C)c1-c1ccc2ncnc(NCc3ccc(-c4ccccc4)cc3)c2c1 | - | ? | . | . | .
O=C(/C=C/c1ccc(O)c(O)c1)OCCc1ccccc1 | 10µM | ? | - | . | -
COc1cc(N=Nc2ccc3ccccc3c2)ccc1O | - | -[1.91 µM] | - | - | -
C=CCn1c(-c2cccc(OC)c2)n[nH]c1=S | ? | 7.1µM | - | - | -
O=C(Oc1ccc(Cl)c2cccnc12)c1cccc([N+](=O)[O-])c1 | 1.6µM | 1.1µM | - | - | -
COc1ccc(/C=C/C(=O)CC(O)(c2ccccc2)C(F)(F)F)cc1 (centres undefined) | ? | 14.1µM | - | - | -

Compound activity as filed in PubChem BioAssay.
